Our source for the outcome and AC50 values is PubChem BioAssay (EPA / NIEHS).

Experiment [1] is described as follows: ATG_CRE_CIS: Attagene CIS-FACTORIAL HepG2 Assay for human cAMP Responsive Element (CRE) binding protein 3 (AID 2282926). The following applies: HepG2 CRE cis-reporter, Attagene multiplexed mRNA; actives raise or lower the signal. The essentials:
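Capillary electrophoresis of 6-FAM-labelled, HpaI-digested PCR products quantified reporter transcripts. These came from HepG2 transiently transfected with cis-element reporters and exposed to test chemicals for 24 hours, with DMSO defining baseline activity.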

Experiment [2] has as its target CCAAT/enhancer-binding protein beta (Homo sapiens) (UniProt P17676). As to the kind of experiment: ATG_C_EBP_CIS: Attagene CIS-FACTORIAL HepG2 Assay for human CCAAT/Enhancer Binding Protein (C/EBP) beta (AID 2282927). The following applies: HepG2 Attagene cis-factorial transcription factor reporter; actives raise or lower the signal. An outline of the steps: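 Following a 24 h incubation with test chemical, transfected HepG2 cells yielded RNA whose reporter transcripts were quantified by RT-PCR and fluorescent capillary electrophoresis, with DMSO serving as baseline for bidirectional fitting.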

Experiment [3] can be described thus: ATG_CMV_CIS: Attagene CIS-FACTORIAL HepG2 Assay for human CMV (Internal Marker) (AID 2282928).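 Note: endpoint acts as a background internal control marker rather than a target.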 The following applies: HepG2 CMV promoter reporter, transcription factor profiling; actives raise or lower the signal. The essentials:
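Readout: fluorescent reporter cDNA fragments separated by capillary electrophoresis after RT-PCR and HpaI cut. Cells: HepG2 carrying transfected cis-promoter reporter constructs, dosed 24 h. Endpoint serves as background internal-marker control, fit bidirectionally versus DMSO.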

Experiment [4] is described as follows: ATG_DR4_LXR_CIS: Attagene CIS-FACTORIAL HepG2 Assay for human Liver X Receptor (LXR), DR4 submotif (AID 2282929). The following applies: HepG2 Attagene DR4 cis-reporter, mRNA transcription; actives raise or lower the signal. An outline of the steps: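 After transient transfection with multiplexed cis-promoter reporter units, HepG2 cells received test chemicals for 24 h. Reporter mRNA induction, detected by fluorescence after RT-PCR and capillary electrophoresis, was scored relative to DMSO.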

Experiment [5] deals with Aryl hydrocarbon receptor (Homo sapiens) (UniProt P35869). As to the kind of experiment: ATG_Ahr_CIS: Attagene CIS-FACTORIAL HepG2 Assay for human Aryl Hydrocarbon Receptor (Ahr) (AID 2282930). Conditions: HepG2 AhR cis-factorial reporter transcription; actives raise or lower the signal. The essentials:
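Values derive from bidirectional fitting against DMSO negative control. Underlying signal: cis-element reporter mRNA in transiently transfected HepG2, harvested 24 h post-dose and measured by RT-PCR plus capillary electrophoresis.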

Experiment [6] is described as follows: ATG_AP_1_CIS: Attagene CIS-FACTORIAL HepG2 Assay for human Activator Protein 1 (AP-1) (AID 2282931). Conditions: HepG2 Attagene cis-factorial AP-1 reporter mRNA; actives raise or lower the signal. The essentials: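 After 24 h incubation with test chemical, RNA from transfected HepG2 cells was reverse-transcribed, amplified, fluorescently labelled and digested before capillary electrophoresis. Reporters were driven by cis-regulatory promoters; activity fitted bidirectionally versus DMSO.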

Experiment [7] is described as follows: ATG_AP_2_CIS: Attagene CIS-FACTORIAL HepG2 Assay for human Activator Protein 2 (AP-2) (AID 2282932). Conditions: HepG2 AP-2 cis-reporter, Attagene transcription factor profiling; actives raise or lower the signal. The essentials: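 Assay in transfected HepG2 with promoter-regulated reporters, 24 h incubation after dosing. Signal is reporter mRNA fluorescence (RT-PCR, capillary electrophoresis), analysed for both increases and decreases relative to DMSO controls.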

Experiment [8] is described as follows: ATG_BRE_CIS: Attagene CIS-FACTORIAL HepG2 Assay for human Bone Morphogenetic Protein (BMP) Response Element (BRE) (AID 2282933). Conditions: HepG2 BMP response element reporter, Attagene transcription factor profiling; actives raise or lower the signal. An outline of the steps: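 Endogenous transcription factor activity read in transiently transfected HepG2 cells after 24 h chemical exposure. Bidirectional curve fitting against DMSO; readout is reporter transcript level by RT-PCR with capillary electrophoresis of labelled products.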

Experiment [9] has as its target Transcription factor E2F1 (Homo sapiens) (UniProt Q01094). The experiment is described as follows: ATG_E2F_CIS: Attagene CIS-FACTORIAL HepG2 Assay for human E2F Transcription Factor 1 (AID 2282935). Conditions: HepG2 Attagene cis-reporter, E2F reporter RNA transcripts; actives raise or lower the signal. An outline of the steps: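 In this cis-factorial format, endogenous factor activity drives transfected reporters in HepG2; transcripts collected at 24 h are quantified by fluorescence after RT-PCR and capillary separation.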

A short description of experiment [10]: ATG_E_Box_CIS: Attagene CIS-FACTORIAL HepG2 Assay for human Enhancer Box (E-box) (AID 2282936). The following applies: HepG2 E-box cis-reporter transcription, actives raise or lower the signal. An outline of the steps:
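Measured 24 h post-dosing in HepG2 cells transfected with multiple cis-regulated reporter units, signal being reporter mRNA induction detected by fluorescent RT-PCR with capillary electrophoresis; gain or loss fitted against DMSO.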

Experiment [11] is described as follows: ATG_EGR_CIS: Attagene CIS-FACTORIAL HepG2 Assay for human Early Growth Response 1 (EGR1) (AID 2282938). The following applies: HepG2 Attagene CIS-FACTORIAL EGR reporter mRNA; actives raise or lower the signal. The essentials: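 Fluorescent capillary-electrophoresis signal of reporter cDNA fragments serves as read-out. HepG2 cells bear transiently transfected cis-promoter reporter units and are exposed 24 h; gain- or loss-of-signal is fitted against DMSO.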

A short description of experiment [12]: ATG_M_19_CIS: Attagene CIS-FACTORIAL HepG2 Assay for M19 Transcription Factor (Internal Marker) (AID 2282939). The following applies: HepG2 Attagene CIS-FACTORIAL M19 internal marker reporter; actives raise or lower the signal. An outline of the steps: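 Internal marker readout, fitted in both directions against DMSO, from HepG2 cells carrying transfected cis-element reporter constructs; RT-PCR and capillary electrophoresis of reporter mRNA after 24 h exposure.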

The nature of experiment [13]: ATG_ERE_CIS: Attagene CIS-FACTORIAL HepG2 Assay for Estrogen Response Element (ERE) (AID 2282940). Conditions: HepG2 ERE cis-reporter, Attagene RNA transcript; actives raise or lower the signal. An outline of the steps: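 After 24 h compound treatment, RNA from transfected HepG2 cells was reverse-transcribed, reporter cDNA PCR-amplified, FAM-labelled, HpaI-cut and resolved by capillary electrophoresis. ERE-driven cis reporter transcripts reflect endogenous factors; gain or loss scored against DMSO.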

Experiment [14] can be described thus: ATG_Ets_CIS: Attagene CIS-FACTORIAL HepG2 Assay for human Erythroblast Transformation Specific (ETS) (AID 2282941). Conditions: HepG2 ETS cis-reporter transcription, actives raise or lower the signal. An outline of the steps: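 RT-PCR/capillary electrophoresis fluorescence read-out of reporter mRNA; HepG2 transient multi-reporter transfection; 24 h compound exposure; gain or loss of signal fitted bidirectionally relative to DMSO.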

The target of experiment [15] is Hepatocyte nuclear factor 3-beta (Homo sapiens) (UniProt Q9Y261). The experiment is described as follows: ATG_FoxA2_CIS: Attagene CIS-FACTORIAL HepG2 Assay for human Forkhead box A2 (FOXA2) (AID 2282942). The following applies: HepG2 cis-reporter transcription factor activity, 24 h; actives raise or lower the signal. An outline of the steps: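 Fluorescence signal of reporter cDNA fragments, separated by capillary electrophoresis, reflects endogenous transcription factor activity in transfected HepG2 after 24 h. Both increases and decreases fitted against DMSO.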
Sequence of Hepatocyte nuclear factor 3-beta (Homo sapiens) (Q9Y261 whole entry, looked up, the tested form may be a part): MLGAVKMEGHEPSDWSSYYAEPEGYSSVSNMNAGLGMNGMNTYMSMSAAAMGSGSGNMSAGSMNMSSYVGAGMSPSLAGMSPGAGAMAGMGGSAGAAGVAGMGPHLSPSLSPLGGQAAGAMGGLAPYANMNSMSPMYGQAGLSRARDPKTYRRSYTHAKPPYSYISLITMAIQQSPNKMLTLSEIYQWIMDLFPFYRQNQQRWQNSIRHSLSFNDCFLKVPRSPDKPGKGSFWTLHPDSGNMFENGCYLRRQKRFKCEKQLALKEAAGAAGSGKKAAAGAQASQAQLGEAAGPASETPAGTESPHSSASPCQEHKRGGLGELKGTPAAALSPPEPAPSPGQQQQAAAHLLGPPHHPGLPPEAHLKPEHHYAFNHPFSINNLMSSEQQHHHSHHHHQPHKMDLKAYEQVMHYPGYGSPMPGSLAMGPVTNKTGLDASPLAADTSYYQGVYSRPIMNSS

Experiment [16] can be described thus: ATG_FoxO_CIS: Attagene CIS-FACTORIAL HepG2 Assay for human Forkhead box O (FoxO) (AID 2282943). The following applies: HepG2 Attagene cis-reporter, FoxO element, mRNA; actives raise or lower the signal. An outline of the steps:
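Values reflect reporter mRNA induction or loss in HepG2 cells 24 h post-dosing, fitted bidirectionally with DMSO as negative control and baseline. Detection used RT-PCR and fluorescence capillary electrophoresis.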

The nature of experiment [17]: ATG_GATA_CIS: Attagene CIS-FACTORIAL HepG2 Assay for human GATA Binding Protein (AID 2282944). Conditions: HepG2 GATA cis-element reporter, Attagene multiplex mRNA; actives raise or lower the signal. An outline of the steps:
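Reporter transcripts from a GATA cis-regulated unit, among multiplexed reporters in transfected HepG2 cells, were measured by RT-PCR with capillary electrophoresis after 24 h dosing. Induction or loss scored relative to DMSO.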

Experiment [18] can be described thus: ATG_GLI_CIS: Attagene CIS-FACTORIAL HepG2 Assay for human Zinc Finger Protein GLI1 (AID 2282945). Conditions: HepG2, Attagene cis-factorial reporter mRNA, GLI element; actives raise or lower the signal. An outline of the steps: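 HepG2 cells transiently transfected with cis-promoter multiplexed reporter units report endogenous transcription factor activity. After 24 h chemical exposure, reporter mRNA was quantified by RT-PCR, 6-FAM labelling, HpaI digestion and capillary electrophoresis, with bidirectional fitting against DMSO.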

The nature of experiment [19]: ATG_M_61_CIS: Attagene CIS-FACTORIAL HepG2 Assay for M61 Transcription Factor (Internal Marker) (AID 2282937). The following applies: HepG2 Attagene CIS-FACTORIAL M61 internal marker reporter; actives raise or lower the signal. An outline of the steps: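 Using transiently transfected HepG2 liver cells, reporter transcript levels were assessed 24 h post-dosing by RT-PCR and capillary electrophoresis. Changes in either direction were fitted relative to DMSO controls.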

In experiment [20] the target is Retinoic acid receptor alpha (Homo sapiens) (UniProt P10276). As to the kind of experiment: ATG_DR5_RAR_CIS: Attagene CIS-FACTORIAL HepG2 Assay for human Retinoic Acid Receptor Alpha (RARE), DR5 submotif (AID 2282934).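 Note: reporter responds to endogenous RAR alpha beta and gamma in HepG2 not RARA alone.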 Conditions: HepG2 Attagene cis-factorial RARE DR5 reporter, mRNA; actives raise or lower the signal. An outline of the steps:
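Endpoint fitted in both directions relative to DMSO as negative control. It reflects DR5 cis-element reporter mRNA induction in transiently transfected HepG2 cells, measured 24 h after dosing through RT-PCR and fluorescent capillary electrophoresis.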

Calls of active or inactive are those of the source. Rule for the calls: active = hit-call score of the fitted dose curve at least 0.9, where 1 is the maximum; inactive = score below 0.9.

Sequence of CCAAT/enhancer-binding protein beta (Homo sapiens) (P17676 whole entry, looked up): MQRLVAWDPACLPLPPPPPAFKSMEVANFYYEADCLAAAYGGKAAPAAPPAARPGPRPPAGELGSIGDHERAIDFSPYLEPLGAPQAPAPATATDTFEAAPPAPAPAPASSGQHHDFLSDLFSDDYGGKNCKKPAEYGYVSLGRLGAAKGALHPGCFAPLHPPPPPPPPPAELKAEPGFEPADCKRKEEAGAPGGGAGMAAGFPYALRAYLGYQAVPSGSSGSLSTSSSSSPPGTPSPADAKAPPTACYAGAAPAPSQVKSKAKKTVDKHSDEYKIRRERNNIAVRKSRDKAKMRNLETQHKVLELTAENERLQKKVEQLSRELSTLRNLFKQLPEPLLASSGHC
Sequence of Transcription factor E2F1 (Homo sapiens) (Q01094 whole entry, looked up): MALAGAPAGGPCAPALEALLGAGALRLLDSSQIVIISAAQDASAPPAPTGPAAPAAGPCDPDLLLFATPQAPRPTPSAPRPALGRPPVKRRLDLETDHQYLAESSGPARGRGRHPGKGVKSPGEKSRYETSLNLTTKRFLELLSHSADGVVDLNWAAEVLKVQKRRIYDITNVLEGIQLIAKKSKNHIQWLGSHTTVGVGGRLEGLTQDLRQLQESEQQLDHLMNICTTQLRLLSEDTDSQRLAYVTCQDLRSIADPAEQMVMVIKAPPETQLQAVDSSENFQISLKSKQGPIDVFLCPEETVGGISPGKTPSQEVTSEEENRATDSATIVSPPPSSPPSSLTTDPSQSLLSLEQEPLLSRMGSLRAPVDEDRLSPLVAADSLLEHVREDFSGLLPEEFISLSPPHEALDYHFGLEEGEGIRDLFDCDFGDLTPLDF
Sequence of Aryl hydrocarbon receptor (Homo sapiens) (P35869 whole entry, looked up): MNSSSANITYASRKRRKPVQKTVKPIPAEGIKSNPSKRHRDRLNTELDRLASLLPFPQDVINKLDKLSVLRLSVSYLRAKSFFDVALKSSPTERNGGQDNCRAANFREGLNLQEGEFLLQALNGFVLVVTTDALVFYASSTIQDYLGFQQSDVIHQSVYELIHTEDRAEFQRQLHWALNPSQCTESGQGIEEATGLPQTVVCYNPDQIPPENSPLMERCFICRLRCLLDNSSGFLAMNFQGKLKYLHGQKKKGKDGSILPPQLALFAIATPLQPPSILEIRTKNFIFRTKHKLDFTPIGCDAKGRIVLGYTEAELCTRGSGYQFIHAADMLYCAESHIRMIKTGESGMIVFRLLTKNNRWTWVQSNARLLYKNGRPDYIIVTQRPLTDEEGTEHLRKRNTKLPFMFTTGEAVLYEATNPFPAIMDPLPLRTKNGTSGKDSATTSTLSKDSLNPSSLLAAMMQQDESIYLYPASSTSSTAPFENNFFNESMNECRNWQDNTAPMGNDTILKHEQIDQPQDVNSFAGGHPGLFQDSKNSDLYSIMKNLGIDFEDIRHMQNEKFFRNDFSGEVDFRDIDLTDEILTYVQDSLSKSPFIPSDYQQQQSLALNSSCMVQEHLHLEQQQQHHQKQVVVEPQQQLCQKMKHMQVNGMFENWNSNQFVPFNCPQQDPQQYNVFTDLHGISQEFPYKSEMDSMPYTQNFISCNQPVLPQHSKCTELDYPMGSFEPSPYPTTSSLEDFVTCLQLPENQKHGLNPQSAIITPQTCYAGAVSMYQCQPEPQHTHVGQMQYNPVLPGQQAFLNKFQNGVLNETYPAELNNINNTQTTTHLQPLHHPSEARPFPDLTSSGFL
Sequence of Retinoic acid receptor alpha (Homo sapiens) (P10276 whole entry, looked up): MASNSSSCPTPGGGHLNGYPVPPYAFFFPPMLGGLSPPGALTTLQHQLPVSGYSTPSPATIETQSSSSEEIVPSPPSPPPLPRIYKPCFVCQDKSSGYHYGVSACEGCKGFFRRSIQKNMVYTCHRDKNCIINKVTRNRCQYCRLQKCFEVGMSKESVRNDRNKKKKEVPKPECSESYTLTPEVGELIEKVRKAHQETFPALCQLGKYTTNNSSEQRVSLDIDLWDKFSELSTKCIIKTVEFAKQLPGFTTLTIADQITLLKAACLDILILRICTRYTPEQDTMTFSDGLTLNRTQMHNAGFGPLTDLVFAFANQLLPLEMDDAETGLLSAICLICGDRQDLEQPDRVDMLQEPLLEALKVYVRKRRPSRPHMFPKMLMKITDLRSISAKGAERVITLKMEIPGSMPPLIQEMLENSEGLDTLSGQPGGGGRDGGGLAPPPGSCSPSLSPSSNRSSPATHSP

Regarding `C=CC(C)(CCC=C(C)C)OC=O` (configuration not stated), the compound was called inactive in experiment [1], in experiment [2], in [3], in experiment [4], in [5] and in experiment [6]. The result in [7], in experiment [8], in experiment [9], in [10], in experiment [11] and in experiment [12] was inactive. Moreover, the outcome in [13], in experiment [14], in experiment [15], in [16], in experiment [17] and in experiment [18] was inactive.
For the compound `O=[N+]([O-])c1ccc(C=Cc2ccc([N+](=O)[O-])cc2S(=O)(=O)O)c(S(=O)(=O)O)c1`, the result in experiment [1], in [2], in experiment [3], in [4], in experiment [5] and in [6] was inactive. For the same compound, the compound was classed as inactive in experiment [7], in experiment [8], in experiment [9], in experiment [19], in experiment [11] and in [12]. The outcome in experiment [14], in experiment [15], in experiment [16], in [17] and in [18] was inactive. In experiment [13], the AC50 was 62.3 µM (active).
For the compound `c1ccc2sc(SN(C3CCCCC3)C3CCCCC3)nc2c1`, the compound was called inactive in experiment [1], in experiment [2], in [4], in experiment [7], in experiment [8] and in experiment [10]. In addition, the compound was called inactive in experiment [19], in experiment [11], in experiment [12], in experiment [14], in experiment [15] and in [16]. The result in [17] and in experiment [18] was inactive. Further, the AC50 in [3] is 8.13 µM (active); in experiment [5], 49.1 µM (active); in [6], 11.9 µM (active).
On to `O=C(Nc1ccccc1)c1cc([N+](=O)[O-])ccc1Cl`, for which the AC50 in experiment [1] is 5.81 µM (active); in experiment [4], 100 µM (active); in experiment [5], 18.4 µM (active); in [6] it was 100 µM (active); in [8], 49.9 µM (active); in [11] it was 25.1 µM (active). Further, the result in [2], in [3], in experiment [7], in experiment [10], in [19] and in experiment [12] was inactive. For the same compound, the compound was classed as inactive in [13], in experiment [14], in experiment [15], in experiment [16], in experiment [17] and in experiment [18].
`CC(C)OP(=O)(CP(=O)(OC(C)C)OC(C)C)OC(C)C`: the call in [1], in experiment [2], in experiment [3], in experiment [4], in experiment [5] and in experiment [6] was inactive. In addition, the compound was called inactive in experiment [7], in [8], in experiment [19], in [11], in experiment [12] and in [13]. In addition, the compound was classed as inactive in experiment [14], in [16], in [17] and in [18].
With `COc1ccnc(CS(=O)c2nc3cc(OC(F)F)ccc3[nH]2)c1OC` (configuration not stated), the result in experiment [1], in experiment [2], in [3], in experiment [4], in experiment [5] and in [6] was inactive. The outcome in [7], in experiment [8], in experiment [9], in experiment [19], in experiment [11] and in [12] was inactive. In addition, the outcome in experiment [13], in [14], in experiment [15], in experiment [16], in experiment [17] and in experiment [18] was inactive.
Take `CCC(=O)OCCC(C)CCC=C(C)C` (configuration not stated): the compound was classed as inactive in experiment [1], in experiment [2], in experiment [3], in experiment [4], in experiment [5] and in experiment [6]. Besides, the call in [7], in experiment [9], in experiment [10], in experiment [19], in experiment [11] and in experiment [12] was inactive. Besides, the outcome in [14], in [15], in [16] and in experiment [17] was inactive. Moreover, the AC50 in [20] was 72.4 µM (active).

As usually defined, the AC50 is the concentration giving half of the maximal activity seen.
